# High-throughput results from PubChem BioAssay.
# In the library only some 7.2% were active in any assay of this set; here they are far more common.
# RE007 growth inh – qHTS Assay for Inhibitors of the HIV-1 protein Vpr; S. pombe RE007 Vpr strain, BacTiter-Glo ATP luminescence, 24 h; Potency, µM (titrated, usually from 92.2 µM), actives largely listed as inhibitors; actives 0.21% (n = 360,000); AID 651644, 2012; active = well fitted falling curve with a large enough effect; inconclusive = small, poorly fitted or top-dose-only effect; inactive = no such curve, though single readings can be large or run the other way; note: nearly all actives have a fitted effect of over 50% in size
#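 Fission yeast strain RE007, carrying one chromosomally integrated HIV-1 vpr copy, was seeded at OD 0.01 in PMG+AL medium with 23 nL pinned compound. After 24 h at 30 °C and 99% humidity, viability was read by BacTiter-Glo luminescence.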
# LASV entry inh – qHTS for Inhibitors of binding or entry into cells for Lassa Virus; Lassa virus pseudotype entry inhibition, cell reporter; Potency, µM (series often up to 37.9 µM), usual class: inhibitors; actives 1.2% (n = 300,000); calls by dose curve; tested in HEK293 cells; note: nearly all actives have a fitted effect of over 50% in size
# Sm TGR block – qHTS Assay for the Inhibitors of Schistosoma Mansoni Peroxiredoxins; Potency, µM (series often up to 114 µM), hits mostly inhibitors; Schistosoma mansoni thioredoxin glutathione reductase (TGR), Q962Y6; purified TGR, DTNB reduction, TNB absorbance 405 nm; actives 3% (n = 360,000); note: nearly all actives have a fitted effect of over 60% in size
#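 Kinetic colorimetric format: TGR-catalysed, NADPH-driven DTNB reduction monitored via TNB absorbance. Enzyme dispensed at 20 nM; compound exposure 15 min at room temperature before reaction start.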
# Marburg entry inh – qHTS for inhibitors of binding or entry into cells for Marburg Virus | Marburg virus pseudotyped entry inhibition, cell reporter | Potency, µM (highest dose often 37.8 µM), usual class: inhibitors | actives 1.8% (n = 300,000); calls by dose curve; tested in HEK293 cells
# FMDV antiviral – High Throughput Screening for Foot and Mouth Disease Virus Antivirals; actives 1.2% (n = 410,000); AID 1159524, 2015; Potency, µM (top dose mostly 57.9 µM), hits mostly inhibitors; FMDV antiviral cell-based qHTS; calls by dose curve; tested in HEK293T cells; note: read-out not given here; nearly all actives have a fitted effect of over 45% in size
# HCV inh – qHTS Assay for Inhibitors of Hepatitis C Virus (HCV); Huh7.5.1 HCVcc-Cre infection, luciferase reporter, 44 h; Potency, µM (top dose mostly 41.8 µM), usual class: inhibitors; actives 3.4% (n = 340,000)
#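 Infectious HCV cell culture screen: compound-treated cells (1,000/well, pre-plated 4 h) are infected with HCVcc-Cre at roughly 0.5 moi and grown 44 h. Infection is quantified by luciferase signal after 15 min substrate incubation at room temperature.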
# Hits are given with their value; n = inactive; u = inconclusive; x = not tested or not shown; ! = not confirmed by another sample. Unless noted, calls come from the whole dose curve; as a rule, active = well fitted curve in the direction sought with a large enough effect; inconclusive = small, poorly fitted or top-dose-only effect, or another doubt; inactive = no such curve, though single readings can be large; an effect the other way counts as inactive or inconclusive.
SMILES,RE007 growth inh,LASV entry inh,Sm TGR block,Marburg entry inh,FMDV antiviral,HCV inh
CCOC(=O)/C=C1\CN(Cc2cc(OC)c(OC)c(OC)c2)S(=O)(=O)c2ccccc21,n,x,u,x,n,3.2µM
Cn1c2ccccc2c(=O)c2cc(C#Cc3cccc(N)c3)ccc21,n,x,n,x,n,u
O=C1CSC2(C(=O)N(Cc3ccccc3F)c3ccccc32)N1c1ccc(F)cc1 (configuration not stated),x,n,n,x,u,x
Cc1ncc(-c2ccc(F)cc2)c(C2CCCN(Cc3cccc(O)c3)C2)n1 (configuration not stated),x,x,x,x,n,x
Cc1ccccc1NC(=O)CSc1nnc(-c2ccco2)n1N,n,n,n,n,n,n
Cc1ccc2nc(NC3=NC4(CCCC4)C4=C(CCCC4=O)N3)oc2c1,x,x,x,x,40µM,x
c1ccc(-c2csc(Nc3cccnc3)n2)nc1,n,n,n,n,n,10µM
COc1cc(NC(=O)C2=C(N3CCOCC3)/C(=C\c3ccc(N(C)C)cc3)CCC2)cc(OC)c1OC,n,u,n,u,u,6.3µM
Cc1ccnc2c1ccc1cccnc12,u,u,u,u,n,2.2µM
O=C(COc1c(F)c(F)c(C(F)(F)F)c(F)c1F)Nc1ccc(N2CCOCC2)c(Cl)c1,n,n,n,n,n,n
COc1ccc(OCCSc2nnc(CCNC(=O)c3ccc(Cl)c(Cl)c3)n2C)cc1,n,n,n,n,u,n
CC(C)CCNc1nnnc2c1sc1nc(N3CCOCC3)c3c(c12)CC(C)(C)SC3,n,u,n,n,n,n
CCOc1cc(NC(=O)c2ccco2)c(OCC)cc1NC(=O)Cc1cccc(OC)c1,n,u,n,n,n,13µM
NNc1nc(-c2ccccc2)nc2sc3c(c12)CCCC3,n,u,n,u,n,n
CC(C)(O)C#Cc1ccc(C(=O)NCCN2Cc3ccccc3OC(c3ccccc3F)C2)o1 (configuration not stated),x,x,x,x,n,x
CCOC(=O)N1CCc2c(sc(NC(=O)c3ccc(S(=O)(=O)N4CCCC4)cc3)c2C#N)C1,n,x,n,x,18µM,u
COc1ccccc1CNC(=O)CSc1nnc(C)c2c(C)n(-c3ccccc3)nc12,x,n,n,x,u,x
O=C(CCc1cn(Cc2ccc(F)cc2)c2ccccc12)NCCc1ccc(Cl)cc1,x,n,n,x,n,x
CCOc1ccc(CCNC(=O)c2ccc3ccccc3n2)cc1OCC,n,x,n,x,n,11µM
COc1ccc2c(CNC3CCCCCC3)c(C(=O)O)n(Cc3ccccc3F)c2c1,x,n,n,x,n,x
COc1ccc(S(=O)(=O)N2CCCCC2)cc1NC(=O)c1ccc([N+](=O)[O-])o1,n,n,u,n,n,10µM
COc1cc(C(=O)N/N=C/c2ccc(OC(=O)c3cccc(C)c3)cc2)ccc1O,n,n,n,n,35µM,n
CC/C(=N\Nc1ccnc2cc(Cl)ccc12)c1ccc(O)cc1,n,u,50µM,u,n,u
CC(=O)OCC1=C(C(=O)O)N2C(=O)[C@@H](NC(=O)Cc3cccs3)[C@H]2SC1,n,n,u,u,n,0.56µM!
CCCCCCCCCCCCCCCC(O)C[N+](C)(C)CCO (configuration not stated),35µM,n,x,n,n,n
SMILES,RE007 growth inh,LASV entry inh,Sm TGR block,Marburg entry inh,FMDV antiviral,HCV inh
Cc1ccc(-c2[nH]nc(N)c2N=Nc2cccc(Cl)c2C)cc1,n,u,n,20µM,u,u
CCOC(=O)C1CCCN(Cc2cn3c(-c4ccc(Br)cc4)nnc3s2)C1 (configuration not stated),x,u,n,x,n,x
COc1ccccc1NC(=O)Cn1c(=O)n(CCC(=O)NCC2CCCO2)c(=O)c2cc(OC)c(OC)cc21 (configuration not stated),x,n,n,n,n,x
CCCn1c(C)cc(C(=O)COc2ccc(C)nc2[N+](=O)[O-])c1C,n,n,n,u,n,n
Cc1ccccc1-c1noc(-c2ccccc2C(=O)NCc2ccco2)n1,n,n,13µM,u,n,u
COc1ccc(O[C@H]2C=C[C@@H](c3ccccc3)O[C@H]2COC(=O)CCC(C)=NO[C@H](C)c2cn([C@H](CO)Cc3ccccc3)nn2)cc1,x,u,x,n,x,x
COc1ccc(NC(=O)c2ccc(CN(c3cc(Cl)ccc3C)S(=O)(=O)c3ccccc3)cc2)cc1OC,n,n,n,4.1µM,n,n
